Source: PubChem
In the library only some 10% were active in any assay of this set; here they are far more common.
GPT2 inh = Primary qHTS assay for inhibitors of Glutamate pyruvate transaminase 2 (GPT2). AID 1671188, 2021. Recombinant GPT2, coupled pyruvate oxidase/HRP Amplex Red fluorescence. Potency, µM (highest dose often 57.7 µM), inactives show at the top dose activity change, negative = inhibition, usual class: inhibitors. Alanine aminotransferase 2 (Homo sapiens), Q8TD30. hit rate 0.25% among 100,000; further: nearly all actives have a fitted effect of over 60% in size
Target sequence (Q8TD30 whole entry, looked up): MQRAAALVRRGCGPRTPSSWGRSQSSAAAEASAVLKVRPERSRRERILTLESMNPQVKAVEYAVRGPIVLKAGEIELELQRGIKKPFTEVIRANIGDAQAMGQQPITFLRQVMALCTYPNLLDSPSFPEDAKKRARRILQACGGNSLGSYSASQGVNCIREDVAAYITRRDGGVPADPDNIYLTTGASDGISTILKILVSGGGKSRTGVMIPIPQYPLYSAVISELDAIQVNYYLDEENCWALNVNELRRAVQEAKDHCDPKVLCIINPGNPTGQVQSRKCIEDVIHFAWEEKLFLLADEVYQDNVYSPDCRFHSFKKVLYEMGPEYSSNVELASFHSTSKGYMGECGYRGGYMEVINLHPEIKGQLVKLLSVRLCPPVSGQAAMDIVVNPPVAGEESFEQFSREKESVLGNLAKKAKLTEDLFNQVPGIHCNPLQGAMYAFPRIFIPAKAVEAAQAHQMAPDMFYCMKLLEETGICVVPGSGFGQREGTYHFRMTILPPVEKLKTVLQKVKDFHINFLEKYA
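Fluorescence read-out: pyruvate from GPT2 turnover coupled to pyruvate oxidase, HRP and Amplex Red (0.2mM ThPP, 0.2U/mL PO and HRP, 50uM Amplex final). Substrates 250uM a-KG, 2mM L-alanine; enzyme 10ng/uL; 30 min RT.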
HEK cytotox = Cytotoxic Profiling in HEK 293 Cell Line of Diverse Libraries Using Quantitative High-Throughput Screening; AID 1345083, 2018; hit rate 6.6% among 94,000; HEK 293 viability, ATP luminescence (CellTiter-Glo), 48-72 h; Potency, µM (series often up to 115 µM), for the others: top-dose activity change, negative = cytotoxicity, hits mostly inhibitors; further: nearly all actives have a fitted effect of over 60% in size
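qHTS cytotoxicity; HEK 293, 250 cells/well; compound pinned; 48 or 72 hr, 37 degree Celsius, 5% CO2, 95% humidity; CellTiter-Glo, 10 min RT; luminescence (ATP).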
3T3 cytotox = Cytotoxic Profiling in NIH 3T3 Cell Line of Diverse Libraries Using Quantitative High-Throughput Screening. Potency, µM (highest dose often 96.7 µM), without a hit: top-dose activity change, negative = cytotoxicity, most hits filed as inhibitors. hit rate 4.3% among 94,000. NIH 3T3 viability, CellTiter-Glo ATP luminescence, 48-72 h; further: nearly all actives have a fitted effect of over 55% in size
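Luminescent ATP readout (CellTiter-Glo, 10 min RT) after 48 or 72 hr compound exposure of NIH 3T3 cells seeded at 400 cells/well in 1536-well format; quantitative HTS.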
FLuc inh = Firefly luciferase inhibition profiling of diverse chemical library using quantitative high-throughput screening; purified P. pyralis luciferase, luminescence, biochemical; Potency, µM (highest dose often 115 µM), hits mostly inhibitors; hit rate 2.5% among 76,000; further: nearly all actives have a fitted effect of over 65% in size
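Cell-free enzyme assay, 10nM P. pyralis luciferase, luciferin and ATP each at 10uM. Inhibition profiled over a 6-point titration, read as luminescence.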
hNpr1 antagonist = Natriuretic polypeptide receptor (hNpr1) antagonism - Primary qHTS. Atrial natriuretic peptide receptor 1 (Homo sapiens), P16066. HEK293 hNpr1 GloSensor cGMP, ANP-stimulated luminescence. Potency, µM (series often up to 46.3 µM), for inactives: at the top dose activity change, negative = inhibition, hits mostly inhibitors. hit rate 1.6% among 76,000. AID 1347048, 2019; calls by dose curve; further: nearly all actives have a fitted effect of over 60% in size
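HEK293 cells stably expressing human Npr1 and cGMP GloSensor pGS-40F, loaded 2 h with 2% GloSensor reagent, given compound 30 min at room temperature. Luminescence read before and 20 min after 0.1 nM hNppA.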
* marks the source's active call; other numbers are inactive results; i = inactive; ? = inconclusive; . = no result shown; [ ] = another dose, or the depositor's remark. Unless noted, the call rests on the fitted dose curve; in most records, active means well fitted curve in the direction sought with a large enough effect; inconclusive means small, poorly fitted or top-dose-only effect, or another doubt; inactive means no such curve, though single readings can be large; an effect the other way counts as inactive or inconclusive. On the % scale 0 is the no-effect control and ±100 the full control effect; potency means the concentration at half of the fitted maximal effect.

SMILES	GPT2 inh	HEK cytotox	3T3 cytotox	FLuc inh	hNpr1 antagonist
Fc1ccc2nc(CO[C@H]3CN(Cc4ccccn4)C[C@H]3F)[nH]c2c1	-7%[88.5 µM]	-11%[172 µM]	-2%[138 µM]	i	4%[70.6 µM]
CC1=C[C@@H](CN2CCOCC2)[C@H](C(C)C)C[C@H]1Cc1nnc(-c2ccccc2)o1	-3%[88.5 µM]	89µM*	?	i	-8%[70.6 µM]
CN1c2cc(C(=O)N3CCN(c4ccccc4F)CC3)ccc2C(=O)N2CCCCC21 (configuration not stated)	-5%	?	-15%	i	-2%
CS(=O)(=O)N1CCc2ccc(C(=O)Nc3ccc(F)cc3)cc21	?	?	-21%	8.9µM*	?
Cc1nn(-c2ccccc2)c2c1C(C1CC1)N(C1CN(C(=O)c3ccc(F)cc3)C1)C2=O (configuration not stated)	.	45µM*	?	.	.
COc1ccc(-c2cnc3[nH]cc(CC(=O)N4CCNC(=O)C4)c3c2)cc1	-17%[88.5 µM]	-11%[172 µM]	?	i	-15%[70.6 µM]
NC(=O)Cc1c[nH]c2ncc(-c3ccc(Cl)cc3)cc12	4%[88.5 µM]	?	?	79µM*	-24%[70.6 µM]
CO[C@H]1CN(C2CCN(C(=O)Cn3nc(C(F)(F)F)cc3C)CC2)[C@H]1c1cccnc1	i	-1%	-19%	.	.
COCCNC(=O)c1ccc(-c2ccc(OC)nn2)cc1	.	?	-11%[138 µM]	.	.
Cc1noc(C)c1[S+](=O)([O-])N1CCN(C(=O)c2nc3cccnc3n(Cc3ccccc3)c2=O)CC1	4%	-14%	-16%	.	.
Cc1ccc(C(=O)N(CC(C)C)CC2CN(C(=O)Nc3cccc(Cl)c3)CCO2)cc1 (configuration not stated)	i	40µM*	?	i	-13%
CC(C)C(=O)N1CCOc2ccc(CN3CCCCCC3)cc2C1	i	?	-21%	.	.
O=C(Nc1ccc(Cl)cc1)N1CCN(C(=O)c2cccc(-c3ccccn3)c2)CC1	i	?	?	.	.
Cc1ccc(CNC(=O)c2ccc(NC(=O)c3cc4c(=O)[nH]c(C)cn4n3)cc2)cc1	i	?	-4%	11µM*	6%
CN(C)CCN(C)C(=O)c1ccc2c(c1)NC(C)(COc1ccccc1)CO2 (configuration not stated)	-15%[88.5 µM]	?	89µM*	i	-6%[70.6 µM]
O=C(O)c1ccc(CN2Cc3[nH]cnc3C[C@H]2c2nc(-c3cccc([N+](=O)[O-])c3)no2)cc1	4%	2%	-8%	i	2%
Cc1cccc(CC(=O)N2CCC(Cc3nc(-c4ccccc4)no3)CC2)c1	i	?	?	i	-26%
COc1ccc(-c2cnc(NC(=O)Cc3ccccc3)c3c2CCO3)cn1	i	-24%[172 µM]	?	i	-4%[70.6 µM]
CN1CCCC1COc1ccc2c(n1)CN(Cc1ccc(F)cc1)C(=O)CO2 (configuration not stated)	-23%[88.5 µM]	-16%[172 µM]	?	i	1%[70.6 µM]
CCN1C[C@H]2COc3ccc(C)cc3[C@H]2N(C(=O)c2ccccc2)CCC1=O	.	?	-24%	.	.
CC(NC(=O)C1CCN(c2nccc(Nc3ccccc3Cl)n2)CC1)c1ccc(F)cc1 (configuration not stated)	i	40µM*	32µM*	.	.
COc1ccccc1Cn1c(=O)c(C(=O)NCc2ccccc2)nc2cccnc21	i	?	?	.	.
COc1cccc(-c2cc3c(=O)n(CCNC(=O)Cc4cccc(F)c4)ccn3n2)c1	i	?	?	11µM*	-3%
O=C(C1COc2ccccc2C1)N1CCC(n2c(=O)[nH]c3ccccc32)CC1 (configuration not stated)	1%[11.5 µM]	22µM*	?	i	?
Cn1c(C(=O)NC(C)(C)C)cc2c1CCN(Cc1cccc(F)c1)C2	-3%	?	?	i	1%
COCC1CN(C)CC12CCN(C(=O)Cc1cccc(Cl)c1)CC2 (configuration not stated)	i	35µM*	?	i	-15%
O=C(O)CCn1ncc2cc(OCC3CCN(C(=O)OC4CCCC4)CC3)ccc21	-2%[88.5 µM]	?	25µM*	?	1%[70.6 µM]
